High-throughput results from PubChem BioAssay.
GPR151 activ: human GPR151 activation | PathHunter beta-arrestin GPR151 cells, luminescence | activation, % at 11.2 µM | 650,000 compounds, 1% hits; in the data active means activation above about 4.9%;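 further: 0% = median of compound wells and 100% = cells with positive control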
Target sequence (Q8TDV0 whole entry, looked up): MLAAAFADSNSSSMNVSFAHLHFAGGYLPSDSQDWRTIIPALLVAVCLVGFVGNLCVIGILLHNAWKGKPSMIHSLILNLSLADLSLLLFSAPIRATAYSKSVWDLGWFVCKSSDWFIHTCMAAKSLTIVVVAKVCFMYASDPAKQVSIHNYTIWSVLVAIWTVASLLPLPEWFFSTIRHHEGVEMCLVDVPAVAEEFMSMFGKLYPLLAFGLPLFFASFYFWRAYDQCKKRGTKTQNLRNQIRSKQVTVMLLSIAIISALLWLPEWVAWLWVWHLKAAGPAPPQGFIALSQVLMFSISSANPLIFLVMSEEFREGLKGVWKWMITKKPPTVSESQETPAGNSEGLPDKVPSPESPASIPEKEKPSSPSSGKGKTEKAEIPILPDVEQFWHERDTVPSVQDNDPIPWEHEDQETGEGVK
MITF inh: human MITF inhibition, primary screen; O75030; inhibition, % at 2.6 µM; AlphaScreen MITF homodimerization, bead proximity signal; 650,000 compounds, 0.91% hits; in the data active means inhibition above about 50%;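 further: 0% = vehicle wells with protein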
TEAD-YAP block: TEAD-YAP interaction inhibition; 640,000 compounds, 1.4% hits; AID 1259422; inhibition, % at 9.12 µM; HEK-TIYL cells, TEAD-Gal4/YAP UAS-luciferase luminescence; in the data active means inhibition above about 32%;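 further: 0% = median of test compound wells and 100% = reference inhibitor wells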
FBW7 act: activators of human E3 ligase FBW7. AlphaScreen FBW7–phospho-cyclin E peptide binding, activator screen. Q969H0. 650,000 compounds, 0.13% hits. normalized activity (activation), % at 26.1 µM. AID 1259310; in the data active means normalized activity above about 1.9%;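 further: purified mutant Fbw7 with reduced substrate affinity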
MITF inh conf: confirmation of human MITF inhibitors | shares compounds with MITF inh | AlphaScreen MITF homodimerization, biotin/His-MITF beads | inhibition, % at 2.6 µM | 4,700 compounds, 16% hits;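 active means inhibition above a cutoff derived from the DMSO control wells, cut at about 28% in these data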;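 further: 0% = MITF dimer wells with DMSO only; inhibitors lower the bead chemiluminescence by keeping MITF from dimerizing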
AlphaScreen DR: AlphaScreen optical interference, dose response counter-screen | shares compounds with MITF inh | AlphaScreen optical interference counterscreen, cell-free | IC50, µM | 480 compounds, 6% hits; call rule not given here
AlphaScreen intf2: counter-screen: compounds optically interfering with AlphaScreen. shares compounds with MITF inh. LysRS AlphaScreen counterscreen, signal interference, triplicate. inhibition, % at 2.6 µM. 4,700 compounds, 7.6% hits;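 active means inhibition above a cutoff derived from the DMSO control wells, cut at about 30% in these data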
Active calls of the source: *; . = no result shown; ! = a repeat was not active. A selection: hits, their analogues and other compounds. The true share with any hit is near 3.5%.

SMILES | GPR151 activ | MITF inh | TEAD-YAP block | FBW7 act | MITF inh conf | AlphaScreen intf2 | others
O=C(COc1ccc(Cl)cc1)N1CCN(Cc2ccccc2F)CC1 | 4 | 60* | 1 | 0 | 7 | 1
COc1ccccc1N1CCN(Cc2ccccc2[N+](=O)[O-])CC1 | -1 | 7 | 3 | 0 | . | .
CCN(CC)c1ncnc2c1ncn2[C@@H]1O[C@H](COP(=O)(O)OP(=O)(O)C(Br)(Br)P(=O)(O)O)C(O)[C@@H]1O (stereo partly drawn) | 3 | 73* | . | 0 | 88* | -23 | AlphaScreen DR=>6.5
CCCCn1c(=O)c(C(=O)Nc2ccc(Cl)cc2)c(O)c2ccccc21 | 0 | 1 | -3 | 0 | . | .
ClC1=CCC2CN(CCN3CCOCC3)CC2C1 (stereo not drawn) | -1 | 1 | 11 | 0 | . | .
Cc1cc(OCC(=O)N2CCN(Cc3ccc4c(c3)OCO4)CC2)ccc1Br | 1 | -2 | -1 | 0 | . | .
CCCCn1c(N)c(C(=O)NCCC)c2nc3ccccc3nc21 | -1 | -12 | 3 | 0 | . | .
CN1CC=C(c2noc(CCC(=O)Nc3nc4ccccc4s3)n2)CC1 | -1 | 29 | -30 | 1 | . | .
CN1CCC(O)(c2ccccc2)C2CCCCC21 (stereo not drawn) | -1 | -4 | 6 | 0 | . | .
C1CCC(N2CCN(C3CC4CCC3C4)CC2)C1 (stereo not drawn) | 1 | 67* | -4 | 0 | -2 | 1
Fc1ccc(CN2CCN(Cc3ccccc3F)CC2)cc1 | 2 | 78* | -13 | 0 | -7 | -3
CN1CCN(c2c(N)cccc2Cl)CC1 | -1 | -2 | 1 | 0 | . | .
COc1ccc(CCNCc2ccc(OC)cc2OC)cc1 | 0 | 29 | -1 | 0 | . | .
OCCN1CCN(Cc2ccc(Cl)cc2)CC1 | 0 | 67* | 4 | 0 | -1 | 5
CCOC(=O)C1=C(N)OC(CC(=O)OC)=C(C(=O)OC)C12C(=O)N(C)c1ccccc12 (stereo not drawn) | 2 | -7 | -4 | 0 | . | .
OCC1OC(Oc2ccc(Br)cc2)C(O)C(O)C1O (stereo not drawn) | 0 | -1 | -5 | 0 | . | .
Brc1ccc(CNCCc2c[nH]c3ccccc23)cc1 | 3 | 55* | 7 | 1 | 11 | 19
COc1cc(CN2CCN(Cc3ccccc3)CC2)cc(Br)c1O | -1 | 51* | -4 | 0 | 3 | 16
O=C(COc1ccccc1)N1CCN(Cc2ccccn2)CC1 | 1 | 78* | 3 | 0 | -1 | 2
COc1ccc(CN2CCN(Cc3ccc(F)cc3)CC2)cc1 | 0 | 78* | -1 | 0 | 0 | 12
Cc1ccc(C)c(C2C(C#N)=C(N)Oc3c2c(=O)oc2ccccc32)c1 (stereo not drawn) | -1 | 17 | 3 | 0 | . | .
CC1(C)C(c2ccccn2)=[N+]([O-])C(c2cccnc2)N1O (stereo not drawn) | -1 | 24 | 5 | 0 | . | .
CCCCNC(=O)CC(O)C(Cl)(Cl)Cl (stereo not drawn) | -1 | -19 | 0 | 0 | . | .
CC(C)N1CCN(Cc2ccco2)CC1 | 1 | 62* | -2 | 0 | 7 | -3
C[N+]1(C)C2CCC1CC(OC(=O)C(CO)c1ccccc1)C2 (stereo not drawn) | 0 | 63*! | -5 | 0 | -1 | -10
SMILES | GPR151 activ | MITF inh | TEAD-YAP block | FBW7 act | MITF inh conf | AlphaScreen intf2 | others
CSc1ccc(CN2CCN(Cc3cccc(Cl)c3)CC2)cc1 | 0 | 67* | 2 | 0 | 19 | 20
COc1cccc(CN2CCN(c3ccc(F)cc3)CC2)c1 | 0 | 43 | 8 | 0 | . | .
Cc1ccccc1CN1CCN(Cc2cccc(F)c2)CC1 | 0 | 80* | -1 | 0 | 10 | 15
NC(Cc1cc(O)c(O)cc1O)C(=O)O (stereo not drawn) | 0 | 62* | -7 | 0 | . | .
Fc1cccc(CCNCc2ccccn2)c1 | 0 | 62* | -8 | -1 | -5 | 6
O=C(c1ccc(N2CC3CC(C2)c2cccc(=O)n2C3)c([N+](=O)[O-])c1)N1CCOCC1 (stereo not drawn) | 0 | 7 | 1 | 0 | . | .
Cc1ccc(N2C(=O)/C(=C\C=C\c3ccco3)C(=O)NC2=S)cc1 | -1 | 59* | -1 | 0 | . | .
CCOc1ccc(NC(=O)CN2C(=O)C(C)N=C(c3ccccc3)c3ccccc32)cc1 (stereo not drawn) | 1 | -1 | 8 | 0 | . | .
N#CCCn1cc(C(N)=O)c(-c2ccc(F)cc2)n1 | 2 | 7 | 3 | 0 | . | .
